Only some compounds are listed: those with a hit (about 4.6% of all), similar ones and a draw of the others.
D1 PAM = Potentiators of Human D1 Dopamine Receptor: qHTS | HEK293 TREx D1 cells, calcium flux, dopamine EC20 potentiation | AID 504651, 2011 | actives 0.036% (n = 360,000) | D(1A) dopamine receptor (Homo sapiens), P21728 | potentiation, % at 10 µM; in the data active = potentiation above about 30%
D1 ag = Allosteric Agonists of the Human D1 Dopamine Receptor: qHTS; D(1A) dopamine receptor (Homo sapiens), P21728; HEK293 T-REx D1 cells, calcium flux, agonist mode; activation, % at 2 µM; actives 1% (n = 360,000); AID 504660, 2011
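Inducible HEK293 T-REx D1 cells, force-coupled to calcium signalling, were plated at 4000 cells/well with tetracycline and held overnight at 30 C. After no-wash calcium dye loading, compound-evoked calcium rise over 180 s flagged agonists.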
TRHR agonist = qHTS for Small Molecule Agonists and Allosteric Enhancers of Human TRH Receptor: Primary Screen for Agonists; Thyrotropin-releasing hormone receptor (Homo sapiens), P34981; TRHR cells, calcium flux fluo-8, FDSS agonist mode; activation, % at 2 µM; actives 0.18% (n = 360,000); AID 493084, 2011
Target sequence (P34981 whole entry, looked up): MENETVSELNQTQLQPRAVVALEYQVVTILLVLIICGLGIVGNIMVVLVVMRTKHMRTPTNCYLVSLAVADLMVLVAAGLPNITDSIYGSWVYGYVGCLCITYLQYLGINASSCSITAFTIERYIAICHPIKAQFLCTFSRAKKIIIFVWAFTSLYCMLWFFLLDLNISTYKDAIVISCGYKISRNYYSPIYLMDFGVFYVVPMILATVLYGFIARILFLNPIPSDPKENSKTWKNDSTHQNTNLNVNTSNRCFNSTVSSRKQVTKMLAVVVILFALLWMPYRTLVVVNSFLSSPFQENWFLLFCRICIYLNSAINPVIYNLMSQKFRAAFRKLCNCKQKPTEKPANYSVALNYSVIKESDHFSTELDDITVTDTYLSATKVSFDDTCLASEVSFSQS
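In this calcium-flux screen, cells bearing human TRHR are dye-loaded with fluo-8, baselined for 10 cycles, then exposed to library compounds; positive kinetic calcium responses during the agonist phase mark hits, with TRH as control.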
TRHR enhancer = qHTS for Small Molecule Agonists and Allosteric Enhancers of Human TRH Receptor: Primary Screen for Enhancers | Thyrotropin-releasing hormone receptor (Homo sapiens), P34981 | TRHR cells, fluo-8 calcium fluorescence, EC20 TRH enhancement | enhancement, % at 2 µM | actives 0.66% (n = 360,000) | AID 493056, 2011; in the data active = enhancement above about 30%
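TRHR-expressing cells loaded with fluo-8 calcium dye were read kinetically (ex 480/em 530) during compound addition, then stimulated with an EC20 of TRH (10 nM final). Enhancement of the Gq-mediated intracellular calcium response was scored.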
D1 antagonist = Antagonist of Human D 1 Dopamine Receptor: qHTS; activity change, negative = inhibition, % at 10 µM; actives 3.2% (n = 360,000); AID 504652, 2011; D(1A) dopamine receptor (Homo sapiens), P21728; HEK293 TREx D1 cells, calcium flux, dopamine EC80; active compounds read low; in the data active = activity change below about -30%
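After overnight tetracycline induction at 30 C, force-coupled D1 HEK293 cells took up a no-wash calcium dye at room temperature. Compounds were added and monitored 180 s, and the response to EC80 dopamine was then recorded.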
Hits are given with their value; ! = a repeat was not active. Cut-off read from the data, not from the text of the source, unless noted: active = activation above about 30%; inactive = the rest.

Results for Cc1ccc(S(=O)(=O)N2CCN(C(=O)c3ccnn3C)CC2)cc1C ?
D1 PAM: inactive; D1 ag: inactive; TRHR agonist: inactive; TRHR enhancer: inactive; D1 antagonist: -34

What do the screens show for `CCCSc1ncc(Cl)c(C(=O)Nc2ccc(S(=O)(=O)N(C)c3ccccc3)cc2)n1`?
D1 PAM: inactive; D1 ag: inactive; TRHR agonist: inactive; TRHR enhancer: inactive; D1 antagonist: inactive

How did COc1ccccc1/C=N/NC(=O)c1ccc(NC(=O)c2ccccc2Br)cc1 do in these assays?
D1 PAM: inactive; D1 ag: inactive; TRHR agonist: inactive; TRHR enhancer: inactive; D1 antagonist: inactive

What do the screens show for `COc1ccc2c3c(c(=O)oc2c1)C1O[C@](CCCCN2C(=O)c4ccccc4C2=O)(Cc2cc(OC)c(OC)cc21)O3`?
D1 PAM: inactive; D1 ag: inactive; TRHR agonist: inactive; TRHR enhancer: inactive; D1 antagonist: inactive

What do the screens show for `COc1ccc(-c2nn(-c3ccccc3)cc2/C=N/NC(=O)c2cccc(S(=O)(=O)Nc3ccccc3Cl)c2)cc1`?
D1 PAM: inactive; D1 ag: inactive; TRHR agonist: inactive; TRHR enhancer: inactive; D1 antagonist: -36.4

How did CN(c1ccc(C(=O)Nc2cccnc2)cc1)S(=O)(=O)c1ccc(Cl)cc1 do in these assays?
D1 PAM: inactive; D1 ag: inactive; TRHR agonist: inactive; TRHR enhancer: inactive; D1 antagonist: -41

How did CN1CCN(/N=C/c2ccc(-c3ccc([N+](=O)[O-])cc3Cl)o2)CC1 do in these assays?
D1 PAM: inactive; D1 ag: 52; TRHR agonist: inactive; TRHR enhancer: inactive; D1 antagonist: inactive

Results for CC(C)=CCC/C(C)=C/COc1c2ccoc2cc2oc(=O)ccc12 ?
D1 PAM: inactive; D1 ag: 40.3; TRHR agonist: inactive; TRHR enhancer: inactive; D1 antagonist: inactive

Results for CN(c1ccccc1)S(=O)(=O)c1nnc(NC(=O)C2CCCCC2)s1 ?
D1 PAM: inactive; D1 ag: inactive; TRHR agonist: inactive; TRHR enhancer: inactive; D1 antagonist: -37!

Results for CNCc1cc(Br)c(OCC(=O)Nc2ccccc2OC)c(OC)c1 ?
D1 PAM: inactive; D1 ag: inactive; TRHR agonist: inactive; TRHR enhancer: inactive; D1 antagonist: inactive

Results for CCC(=O)N1CCc2cc(CNC(=O)c3ccccc3C)ccc21 ?
D1 PAM: inactive; D1 ag: inactive; TRHR agonist: inactive; TRHR enhancer: inactive; D1 antagonist: inactive

How did CCOC(=O)N1CCC(Nc2c(NCCCN(CC)CC)c(=O)c2=O)CC1 do in these assays?
D1 ag: inactive; TRHR agonist: inactive; TRHR enhancer: inactive; D1 antagonist: inactive

How did CC1(C)CC(=O)C2=C(C1)NC(=O)CC2c1cc(F)ccc1F (stereo not given) do in these assays?
D1 PAM: inactive; D1 ag: inactive; TRHR agonist: inactive; TRHR enhancer: inactive; D1 antagonist: inactive

How did CC(=O)N1CCCc2cc(S(=O)(=O)N3CCC(C(=O)NCCC(C)C)CC3)ccc21 do in these assays?
D1 PAM: inactive; D1 ag: inactive; TRHR agonist: inactive; TRHR enhancer: inactive; D1 antagonist: inactive

What do the screens show for `CC(C)c1ccccc1OCCCCCNCCO`?
D1 PAM: inactive; D1 ag: 93.1; TRHR agonist: inactive; TRHR enhancer: inactive; D1 antagonist: inactive

What do the screens show for `Cc1csc2nc(COc3ccccc3NC(=O)c3ccccc3Cl)cc(=O)n12`?
D1 PAM: inactive; D1 ag: inactive; TRHR agonist: inactive; TRHR enhancer: inactive; D1 antagonist: inactive

What do the screens show for `Cc1ccc(C)c(NC(=O)CSc2ccc(-c3cccs3)nn2)c1`?
D1 PAM: inactive; D1 ag: inactive; TRHR agonist: inactive; TRHR enhancer: inactive; D1 antagonist: -81

What do the screens show for `C/C(=N\OCC(=O)Nc1ccc2c(c1)OCCO2)c1ccc2c(c1)OCCO2`?
D1 PAM: inactive; D1 ag: inactive; TRHR agonist: inactive; TRHR enhancer: inactive; D1 antagonist: inactive

Results for COc1cccc(Cn2cnc3c2c(=O)n(C)c(=O)n3C)c1 ?
D1 PAM: inactive; D1 ag: inactive; TRHR agonist: inactive; TRHR enhancer: inactive; D1 antagonist: inactive

What do the screens show for `O=C(Nc1ccc(Cl)cc1)Nc1csc([N+](=O)[O-])c1`?
D1 PAM: inactive; D1 ag: inactive; TRHR agonist: inactive; TRHR enhancer: inactive; D1 antagonist: -45

Results for OCCNCCCOc1ccc(Cl)cc1Br ?
D1 PAM: inactive; D1 ag: inactive; TRHR agonist: inactive; TRHR enhancer: inactive; D1 antagonist: inactive

What do the screens show for `O=C(CCCCn1c(=O)c2ccccc2n(CC(=O)Nc2cccc(F)c2)c1=O)NCc1ccccc1Cl`?
D1 PAM: inactive; D1 ag: 33; TRHR agonist: inactive; TRHR enhancer: inactive; D1 antagonist: inactive

How did CCc1ccccc1NC(=O)CN(Cc1ccccc1)S(=O)(=O)c1ccc(Br)cc1 do in these assays?
D1 PAM: inactive; D1 ag: inactive; TRHR agonist: inactive; TRHR enhancer: inactive; D1 antagonist: inactive

How did COc1ccc([N+](=O)[O-])cc1NC(=O)Nc1cccc(Cl)c1 do in these assays?
D1 PAM: inactive; D1 ag: inactive; TRHR agonist: inactive; TRHR enhancer: inactive; D1 antagonist: -41

What do the screens show for `CCN(CC)CCNS(=O)(=O)c1ccc(C(=O)NN)cc1`?
D1 PAM: inactive; D1 ag: inactive; TRHR agonist: inactive; TRHR enhancer: inactive; D1 antagonist: -35

Results for O=C(CS(=O)(=O)c1cccc2nsnc12)NCc1ccccc1 ?
D1 PAM: inactive; D1 ag: inactive; TRHR agonist: inactive; TRHR enhancer: inactive; D1 antagonist: inactive

What do the screens show for `COc1ccc(N(C)S(=O)(=O)c2cccc(C(=O)Nc3ccc4c(c3)OCCO4)c2)cc1`?
D1 PAM: inactive; D1 ag: inactive; TRHR agonist: inactive; TRHR enhancer: inactive; D1 antagonist: -34.9

How did COc1ccccc1CNc1nc(-c2ccco2)nn1C(=O)c1ccccc1[N+](=O)[O-] do in these assays?
D1 PAM: inactive; D1 ag: inactive; TRHR agonist: inactive; TRHR enhancer: inactive; D1 antagonist: inactive

What do the screens show for `O=C1CC(c2ccccc2)Cc2[nH]c(=O)c(-c3nc(-c4ccc(Cl)c(Cl)c4)cs3)cc21` (stereo not given)?
D1 PAM: inactive; D1 ag: inactive; TRHR agonist: inactive; TRHR enhancer: inactive; D1 antagonist: inactive

Results for CCOC(=O)N1CCN(S(=O)(=O)c2ccc(OC)c(OC)c2)CC1 ?
D1 PAM: inactive; D1 ag: inactive; TRHR agonist: inactive; TRHR enhancer: inactive; D1 antagonist: inactive

Screens (PubChem)
